Among the data in PubChem BioAssay (Tox21) are Potency and max response values, retold here.

Molecules are shown by their SMILES. Records with an inconclusive call do not appear. Values without a mark were called inactive. The source made the active and inactive calls. Calls follow the shape of the dose curve; as a rule, active = well fitted curve in the direction sought with a large enough effect in the repeat runs; inconclusive = weak or mixed curves; inactive = no such curve, though single readings can be large; an effect the other way counts as inactive or inconclusive.

Experiment [1] can be described thus: qHTS RealTime-Glo MT Cell Viability Assay in HepG2 cells - 40 hour (AID 1224870). Also: nearly all actives have a fitted effect of over 50% in size. An outline of the steps:
(§1)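 HepG2 cells mixed with RealTime-Glo MT reagents (NanoLuc plus cell-permeant prosubstrate) were seeded at 600 cells/well, incubated 5 h at 37 C/5% CO2, then pinned with compounds in DMSO; nonlytic luminescence tracked viability during 40 h treatment.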

Experiment [2] in a line: A CellTox Green Cytotoxicity Assay to monitor cytotoxicity in HEK293 cells - 40 hour (AID 1224871). Also: nearly all actives have a fitted effect of over 45% in size. Also: potency is read from the fitted curve at half-maximal effect. An outline of the steps: (§2)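 Fluorescence intensity, read at 0, 8, 16, 24, 32 and 40 h of compound treatment, reflected dye binding to DNA of dead HEK293 cells; compounds (23 nL, DMSO) were added 5 h after plating cells with reagent.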
A short description of experiment [3]: qHTS RealTime-Glo MT Cell Viability Assay in HepG2 cells - 8 hour (AID 1224873). Also: nearly all actives have a fitted effect of over 55% in size. The procedure, abridged: as §1
The nature of experiment [4]: A CellTox Green Cytotoxicity Assay to monitor cytotoxicity in HEK293 cells - 24 hour (AID 1224875). Also: series mostly up to about 77 µM; nearly all actives have a fitted effect of over 45% in size. An outline of the steps:
as §2

A short description of experiment [5]: A CellTox Green Cytotoxicity Assay to monitor cytotoxicity in HepG2 cells - 16 hour (AID 1224876). Also: nearly all actives have a fitted effect of over 45% in size. Also: potency is read from the fitted curve at half-maximal effect. The procedure, abridged: (§3)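 Using 1536-well format, dye-containing HepG2 suspension was seeded, allowed 5 h at 37 C/5% CO2, dosed by pintool with compounds, positive and negative controls, and imaged for fluorescence across 40 h.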
The nature of experiment [6]: qHTS RealTime-Glo MT Cell Viability Assay in HepG2 cells - 32 hour (AID 1224877). Also: nearly all actives have a fitted effect of over 55% in size. An outline of the steps: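 HepG2 cells (600/well) were dispensed with RealTime-Glo reagents, incubated 5 h at 37 °C, then treated with compounds in DMSO for up to 40 h. Nonlytic NanoLuc luminescence reflecting viable cells was read at each stated time point.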
(qHTS replaces the single test concentration by a dilution series.)

Experiment [7] in a line: A CellTox Green Cytotoxicity Assay to monitor cytotoxicity in HepG2 cells - 24 hour (AID 1224878). Also: nearly all actives have a fitted effect of over 45% in size. Also: potency is read from the fitted curve at half-maximal effect. The procedure, abridged:
as §3

Experiment [8] is described as follows: qHTS RealTime-Glo MT Cell Viability Assay in HEK293 cells - 40 hour (AID 1224874). Also: nearly all actives have a fitted effect of over 50% in size. Also: potency is read from the fitted curve at half-maximal effect. As to conditions: RealTime-Glo luminescence; max response: hits give low values. The procedure, abridged: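 Viable HEK293 cells reduce a cell-permeant prosubstrate; the product diffuses out and is consumed by NanoLuc in the medium to give light. Compounds went in after a 5 h incubation and plates were read over the treatment course.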

Experiment [9] can be described thus: A CellTox Green Cytotoxicity Assay to monitor cytotoxicity in HepG2 cells - 40 hour (AID 1224879). Also: nearly all actives have a fitted effect of over 40% in size. Also: potency is read from the fitted curve at half-maximal effect. The procedure, abridged: as §3
% is scaled to controls: 0 for no effect and ±100 for the full control effect.

In the case of `O=c1[nH]c2ccc(S(=O)CCN3CCC(Cc4ccc(F)cc4)CC3)cc2o1` (stereo not given), the Potency result in experiment [1], in [2], in experiment [3], in [4], in [5] and in [6] was “inactive” each time. Moreover, the Potency result in experiment [7] was “inactive”.

As for `CCCCCCCCCOC(C)=O`, the Potency result in experiment [1], in experiment [2], in experiment [3], in [4], in experiment [5] and in experiment [6] was “inactive” each time. The Potency result in experiment [7] and in experiment [9] was “inactive” throughout. The max response in experiment [8] is -10.8%.

As for `Cc1ccc(/C=N/n2c(-c3ccccc3)csc2=S)cc1`, the Potency entry in experiment [1], in [2], in [3], in experiment [5], in experiment [6] and in [7] was “inactive” throughout. Besides, in experiment [9], the Potency result was “inactive”. Also, the max response in experiment [8] was -0.419%.

In the case of `CC(=O)Oc1ccc(C(=C2CCCCC2)c2ccc(OC(C)=O)cc2)cc1`, the Potency result in [1], in [2], in [3], in [4], in [5] and in experiment [6] was “inactive” in each case. Also, the Potency entry in experiment [7] and in [9] was “inactive” throughout. Further, the max response in [8] is 4.82%.

For `CN1C(=O)CC(C)(c2ccccc2)C1=O` (stereo not given), the Potency entry in [1], in experiment [2], in experiment [3], in experiment [4], in [5] and in [6] was “inactive” in each case. Also, the Potency entry in experiment [7] and in experiment [9] was “inactive” each time. Besides, the max response in experiment [8] is -3.29%.

For the molecule `O=C(O)c1ccc(CO)o1`, the Potency entry in [1], in experiment [2], in experiment [3], in experiment [4], in experiment [7] and in [9] was “inactive” throughout. The max response in experiment [8] is -0.778%.

Take `CCCCC(CC)COC(=O)COc1ccc(Cl)cc1C` (stereo not given): the Potency result in experiment [1], in experiment [2], in experiment [3], in [5], in experiment [6] and in [7] was “inactive” each time. Further, in experiment [9], the Potency entry was “inactive”. The max response in experiment [8] is 14.7%.

`CC1C2CC(CC2C2CCCC(O)C2)C1(C)C` (stereo not given): the Potency entry in [1], in experiment [3] and in experiment [6] was “inactive” in each case. In addition, the Potency was 49 µM (active) in experiment [2], 38.9 µM (active) in experiment [5], 43.6 µM (active) in experiment [7] and 43.6 µM (active) in experiment [9]. In [8], the max response was -15.9%.

With `COC(=O)c1cc(S(N)(=O)=O)ccc1OC`, the Potency entry in experiment [1], in [2], in experiment [3], in experiment [5], in [6] and in experiment [7] was “inactive” throughout. Moreover, the Potency result in experiment [9] is “inactive”. Besides, the max response in experiment [8] is 7.1%.

In the case of `N#C[C@@H]1C[C@@H]2C[C@@H]2N1C(=O)[C@@H](N)C12CC3CC(CC(O)(C3)C1)C2`, the Potency entry in experiment [1], in [2], in experiment [3], in experiment [4], in experiment [5] and in experiment [7] was “inactive” in each case. For the same molecule, in experiment [9], the Potency result is “inactive”. The max response in experiment [8] was 10.4%.

In the case of `CN(C)C(=O)Nc1ccc(Oc2ccc(Cl)cc2)cc1`, the Potency entry in [1], in experiment [2], in experiment [3], in experiment [5] and in [6] was “inactive” throughout. Moreover, in [8], the Potency is 34.7 µM (active).

Take `C(=C\c1ccccc1)/CN1CCN(C(c2ccccc2)c2ccccc2)CC1`: the Potency result in experiment [1], in experiment [2], in experiment [3], in experiment [4], in experiment [5] and in [6] was “inactive” in each case. Moreover, the Potency result in [7] is “inactive”.

With `CC1CC(=O)NN=C1c1ccc(NCC(C)(C)NCC(O)COc2cc(Cl)ccc2C#N)cc1` (stereo not given), the Potency entry in experiment [1], in experiment [2], in experiment [3], in experiment [4], in experiment [6] and in [7] was “inactive” throughout. The Potency result in experiment [9] was “inactive”.

Turning to `Nc1c(I)cc(I)c(C(=O)N(CCC(=O)O)c2ccccc2)c1I`, the Potency entry in [1], in [2], in [3], in experiment [5], in experiment [6] and in experiment [9] was “inactive” each time. Also, in [8], the max response is -10.8%.

On to `CC(C)(C)C(=O)O`, for which the Potency entry in experiment [1], in experiment [2], in experiment [3], in experiment [4], in experiment [5] and in experiment [6] was “inactive” throughout. Besides, the Potency entry in experiment [7] and in experiment [9] was “inactive” each time. Further, the max response in experiment [8] is 6.48%.

For the molecule `CCOC(=N)CC(=O)OCC`, the Potency entry in experiment [1], in [2], in experiment [3], in [4], in [5] and in experiment [6] was “inactive” each time. Further, the Potency entry in experiment [7] and in experiment [9] was “inactive” in each case. In addition, the max response in [8] was -25%.

Regarding `O=C(C(=O)c1ccccc1)c1ccccc1`, the Potency entry in experiment [1], in experiment [2], in [3], in experiment [4], in experiment [5] and in [6] was “inactive” throughout. Moreover, the Potency result in [7] and in experiment [9] was “inactive” each time. In experiment [8], the max response was 3.7%.

As for `CCOC(=O)N1CCC(n2c(=O)[nH]c3cc(Cl)ccc32)CC1`, the Potency result in [1], in [2], in experiment [3], in [4], in experiment [5] and in [6] was “inactive” throughout. Further, the Potency result in experiment [7] and in experiment [9] was “inactive” throughout.

For `Cc1nc2ccccc2s1`, the Potency result in experiment [1], in experiment [2], in experiment [3], in experiment [4], in experiment [5] and in [6] was “inactive” in each case. For the same molecule, the Potency result in experiment [7] and in experiment [9] was “inactive” in each case. Also, the max response in experiment [8] is 2.93%.

For `CCC(=O)Oc1ccc(/C(CC)=C(\CC)c2ccc(OC(=O)CC)cc2)cc1`, the Potency entry in [1], in experiment [2], in experiment [3], in [4], in experiment [5] and in [6] was “inactive” each time. Moreover, the Potency result in experiment [7] and in [9] was “inactive” each time. Besides, the Potency in [8] is 17.4 µM (active).

With `CC1(C)O[C@@H]2C[C@H]3[C@@H]4CCC5=CC(=O)C=C[C@]5(C)[C@H]4[C@@H](O)C[C@]3(C)[C@]2(C(=O)CO)O1`, the Potency entry in experiment [1], in experiment [2], in experiment [3], in experiment [4], in experiment [6] and in [9] was “inactive” in each case. Also, the max response in [8] was -1.67%.

Regarding `Cc1occc1C(=O)Nc1ccc(C(=O)N2CCC(F)(F)/C(=C\C(=O)N3CCC(N4CCCCC4)CC3)c3ccccc32)cc1`, the Potency result in [1], in [2], in experiment [3], in experiment [4], in [5] and in [6] was “inactive” each time. In addition, the Potency entry in experiment [7] was “inactive”. Also, the values for the Potency in experiment [8] and in [9] were 6.83 µM (active) and 15.3 µM (active), respectively.

In the case of `C=CCOC(=O)/C=C\C(=O)OCC=C`, the Potency entry in experiment [1], in experiment [2], in experiment [3], in [4], in experiment [5] and in [6] was “inactive” each time. Also, the Potency entry in experiment [7] and in experiment [9] was “inactive” throughout.
